{"source": "PubChem BioAssay (EPA / NIEHS)", "note": "Results filed as inconclusive are left out. Active and inactive are the calls of the source. Rule for the calls: active = hit-call score of the fitted dose curve at least 0.9, where 1 is the maximum; inconclusive = response in the unintended direction; inactive = score below 0.9.", "data": [{"assay": "ATG_XTT_Cytotoxicity: Cytotoxicity Assessment in the Attagene TRANS-FACTORIAL HepG2 Assay (AID 2283584)", "summary_of_the_method": "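HepG2 human liver cells, transiently transfected with multiple GAL4-UAS reporter units, were dosed and read at 24 h by XTT as cell number. Loss of signal was fitted relative to DMSO negative control baseline.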", "values": [{"smiles": "O=C(O)C(c1ccc(Cl)cc1)c1ccc(Cl)cc1", "outcome": "inactive"}, {"smiles": "CCCCCCCCc1ccc(Nc2ccc(CCCCCCCC)cc2)cc1", "outcome": "inactive"}, {"smiles": "CC(C)(C)C(=O)C=Cc1ccc(Cl)cc1", "outcome": "inactive"}, {"smiles": "COC(=O)c1sccc1S(N)(=O)=O", "outcome": "inactive"}, {"smiles": "CC(C)C(=O)C(C)C", "outcome": "inactive"}, {"smiles": "COc1ccc([C@@H]2CC(=O)c3c(O)cc(O[C@@H]4O[C@H](CO[C@@H]5O[C@@H](C)[C@H](O)[C@@H](O)[C@H]5O)[C@@H](O)[C@H](O)[C@H]4O)cc3O2)cc1OC", "outcome": "inactive"}, {"smiles": "NNC(=O)c1cccc(C(=O)NN)c1", "outcome": "inactive"}, {"smiles": "Nc1ccc2cc3ccccc3cc2c1", "outcome": "inactive"}, {"smiles": "CCCCCC/C=C/C=O", "outcome": "inactive"}, {"smiles": "Cc1ccc2c(c1)C(=O)c1ccccc1C2=O", "outcome": "inactive"}, {"smiles": "C(=CC=Nc1ccccc1)C=CNc1ccccc1", "outcome": "inactive"}, {"smiles": "C[Si](C)(C)O[Si](O)(O)O", "outcome": "inactive"}, {"smiles": "C=C(C)[C@@H]1CCC2=CCC[C@@H](C)[C@]2(C)C1", "outcome": "inactive"}, {"smiles": "C=C(C)CCO", "outcome": "inactive"}, {"smiles": "CC1(C)S[C@@H]2[C@H](NC(=O)COc3ccccc3)C(=O)N2[C@H]1C(=O)O", "outcome": "inactive"}, {"smiles": "OCCNCc1ccccc1", "outcome": "inactive"}, {"smiles": "O=C(O)Cc1c(Cl)ccc(Cl)c1Cl", "outcome": "inactive"}, {"smiles": "c1ccc2c(c1)ccc1ncccc12", "outcome": "inactive"}, {"smiles": "COC=O", "outcome": "inactive"}, {"smiles": "c1ccc(CNCc2ccccc2)cc1", "outcome": "inactive"}, {"smiles": "O=C1Nc2ccccc2C1(c1ccc(O)cc1)c1ccc(O)cc1", "outcome": "inactive"}, {"smiles": "C=CC(=O)OCC(Br)CBr", "note": "(stereo not given)", "outcome": "inactive"}, {"smiles": "CCCCCCCCCCc1ccccc1", "outcome": "inactive"}, {"smiles": "C[Si](C)O[Si](C)(C)O[Si](C)(C)O[Si](C)C", "outcome": "inactive"}, {"smiles": "CC(C)=CC1CC(C)CCO1", "note": "(stereo not given)", "outcome": "inactive"}, {"smiles": "Cc1cnc(NC(=O)C2=C(O)c3ccccc3S(=O)(=O)N2C)s1", "outcome": "inactive"}, {"smiles": "CCc1nccnc1C", "outcome": "inactive"}, {"smiles": "COC(=O)c1ccccc1OC", "outcome": "inactive"}, {"smiles": "Cc1ccccc1C", "outcome": "inactive"}, {"smiles": "CCN(Cc1cccc(S(=O)(=O)O)c1)c1ccc(C(=C2C=CC(=[N+](CC)Cc3cccc(S(=O)(=O)[O-])c3)C=C2)c2ccccc2)cc1", "outcome": "inactive"}, {"smiles": "CCN(CC#N)c1cccc(C)c1", "outcome": "inactive"}, {"smiles": "CC(=O)OCC(C)OC(C)=O", "note": "(stereo not given)", "outcome": "inactive"}, {"smiles": "C=CC(=O)OCCOC1C2CCC1C1CC=CC12", "note": "(stereo not given)", "outcome": "inactive"}, {"smiles": "CCCCCCCCCCCCCCCC(=O)OCC", "outcome": "inactive"}, {"smiles": "CCN(CC)c1ccc(C(=O)c2ccccc2C(=O)O)c(O)c1", "outcome": "inactive"}, {"smiles": "CNC(=S)N(C)C", "outcome": "inactive"}, {"smiles": "Cc1ccc2oc(=O)ccc2c1", "outcome": "inactive"}, {"smiles": "NC(=O)NNC(N)=O", "outcome": "inactive"}, {"smiles": "C=C(C)C(=O)OCCOc1ccccc1", "outcome": "inactive"}, {"smiles": "O=P(O)(O)Oc1ccccc1", "outcome": "inactive"}]}]}
